Experimental data taken from PubChem BioAssay.
The source made the active and inactive calls. How the calls were made is not given here.

Molecular target: L-lactate dehydrogenase (Plasmodium falciparum (isolate CDC / Honduras)) (UniProt Q27743)
Assay: PfLDH activity inhibition – cell lysate, 3D7 strain, counter-screen for P. falciparum growth inhibition project (AID 2304);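 further: 0% = vehicle and 100% = reference inhibitor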
Details: P. falciparum 3D7 crude extract, LDH APAD/NBT absorbance; at 2 µM; active compounds read high

Chain of L-lactate dehydrogenase (Plasmodium falciparum (isolate CDC / Honduras)) (Q27743 whole entry, looked up): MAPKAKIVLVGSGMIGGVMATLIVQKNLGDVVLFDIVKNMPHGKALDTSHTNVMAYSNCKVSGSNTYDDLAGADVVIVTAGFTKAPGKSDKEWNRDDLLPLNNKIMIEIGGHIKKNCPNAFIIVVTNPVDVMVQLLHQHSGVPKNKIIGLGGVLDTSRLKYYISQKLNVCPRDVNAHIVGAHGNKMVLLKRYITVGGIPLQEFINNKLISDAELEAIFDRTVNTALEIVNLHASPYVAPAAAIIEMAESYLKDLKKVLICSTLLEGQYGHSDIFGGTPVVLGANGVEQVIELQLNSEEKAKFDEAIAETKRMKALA

| SMILES | inhibition |
| --- | --- |
| O=C(Nc1cccc(CN2CCCN(Cc3ccc(O)cc3)CC2)c1)c1cc2ccccc2s1 | -7% (inactive) |
| O=C(Nc1ccc(OC2CCN(Cc3ccccc3)CC2)c(Cl)c1)c1ccc(F)cc1 | 9% (inactive) |
| CCN(CC)CCNc1ccnc2[nH]c3ccc(I)cc3c12 | -1% (inactive) |
| CN(C)c1nc2cc(-n3cnc4cc(-c5ccc(Cl)cc5)sc4c3=O)ccc2n1CCCN1CCCC1 | 2% (inactive) |
| Cc1[nH]c2ccccc2c(=O)c1Br | 3% (inactive) |
| O=C(/C=C/c1ccc(Cl)c(Cl)c1)NCCCCCCN1CCN(C(=O)Nc2cccc(Cl)c2)CC1 | -3% (inactive) |
| Cc1cccc2[nH]c(-c3ccc(-c4cccc(CN5CCN(c6ccncc6)CC5)c4)cc3)nc12 | 7% (inactive) |
| CCCCc1cc(N2CCC(NC(C)=O)C2)nc(Nc2ccc(C)cc2)n1 (centres undefined) | -8% (inactive) |
| CCOC(=O)CNC(=O)N(CCN(Cc1ccccc1)C(=O)NCC(=O)OCC)Cc1ccccc1 | 5% (inactive) |
| Cc1cccc2[nH]c(-c3cc(-c4cccc(Cl)c4)cnc3N)nc12 | 2% (inactive) |
| c1ccc(-c2ccc(-c3csc(Nc4ccncc4)n3)cc2)cc1 | 3% (inactive) |
| CC(C)N(CCOc1ccc2c(c1)N(C(=O)Nc1ccc(Cl)c(Cl)c1)CC2)C(C)C | 3% (inactive) |
| Cn1c(/C=C/C(=O)NC2CCC(CCN3CCc4ccc(C#N)cc4CC3)CC2)cc2ccccc21 (centres undefined) | -1% (inactive) |
| Cc1ccc(NC(=O)c2ccc3ncccc3c2)cc1OC1CCN(Cc2ccc(F)cc2)C1 (centres undefined) | 3% (inactive) |
| CCc1nc(N)nc(N)c1-c1ccc(F)cc1 | -2% (inactive) |
| Cc1cc(NCCC(=O)NCCOc2ccccc2)nc(NCCOc2ccccc2)n1 | 0% (inactive) |
| CCNc1cc(C)nc(Nc2ccccc2)n1 | -1% (inactive) |
| Cc1cc(N(C)CCCN2CCCCC2)nc(Nc2ccc(Cl)cc2)n1 | -3% (inactive) |
| CC(C)(C)Oc1ccc(CC2NC3(C(=O)N(Cc4ccc(C(C)(C)C)cc4)c4ccccc43)C3C(=O)N(c4ccc(Br)cc4)C(=O)C23)cc1 (centres undefined) | 0% (inactive) |
| Cc1ccc2[nH]c(C3CCCNC3)c(-c3ccncc3)c2c1 (centres undefined) | 0% (inactive) |
| Cn1nc(-c2cccc(CNC3CCc4ccccc43)c2)c2cnc(NCCCN3CCCC3)nc21 (centres undefined) | -2% (inactive) |
| Cc1ccc2c(c1)c(-c1ccccc1)c(-c1ccccc1)n2CC(O)CN1CCN(CC=Cc2ccccc2)CC1 (centres undefined) | 6% (inactive) |
| O=C(CCN1CCCCC1)Nc1ccc(Nc2nccc(NCC(O)c3ccccc3)n2)cc1 (centres undefined) | -1% (inactive) |
| CCc1ccc(N2C(=O)C3C(Cc4ccc(OC(C)(C)C)cc4)NC4(C(=O)N(Cc5ccccc5)c5ccc(F)cc54)C3C2=O)cc1 (centres undefined) | -10% (inactive) |
| CCC[C@@H]([C@@H](CC1CCCCC1)C(=O)N[C@H](C(=O)Nc1nccs1)[C@H](C)O)N(O)C=O | -5% (inactive) |

Tested on: not listed separately
Assay: inhibition of 3D7 malaria parasite growth – strain 3D7 (AID 2306);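 further: 0% = DMSO wells and 100% = chloroquine plus artemisinin control wells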
Details: P. falciparum 3D7 erythrocytic growth, LDH absorbance, 72 h; at 2 µM; active compounds read high

| SMILES | growth inhibition |
| --- | --- |
| Cc1nc(-c2nc(NCc3ccncc3)ncc2-c2ccsc2)sc1C | 91% (active) |
| CN(Cc1ccccc1)C1CCN(c2cc(NC(=O)c3cccc(F)c3)ccn2)CC1 | 93% (active) |
| FC(F)(F)c1ccc2nc(-c3ccc(-c4cccc(CN5CCC(CCN6CCCCC6)CC5)c4)cc3)[nH]c2c1 | 101% (active) |
| COCCCNC(=O)C1CCN(C(c2ccc(Cl)cc2)c2ccc(Cl)cc2)CC1 | 91% (active) |
| NOCCCOc1ccccc1 | 100% (active) |
| Cc1ccc(-c2ccc(NC(=O)N3CCc4cc(Br)c(N5CCN(C)CC5)cc43)cc2)cn1 | 80% (active) |
| CCC(C)(C)c1ccc(OCCCC(=O)Nc2ccc(Cl)c([N+](=O)[O-])c2)c(C(C)(C)CC)c1 | 92% (active) |
| C=C(C)C1CC=C(CN2CCC(N3CCc4cc(NC(=O)c5cc(C)on5)ccc43)C2)CC1 (centres undefined) | 90% (active) |
| NC(=O)c1ccsc1NC(=O)CNC(c1ccc(F)cc1)c1cccs1 (centres undefined) | 92% (active) |
| COc1ccc(NC(=O)Nc2ccc(-c3ccncc3)c(C(F)(F)F)c2)cc1N1CCN(C)CC1 | 101% (active) |
| Nc1nc(N)c2c(CCc3ccc(Cl)c(Cl)c3)cccc2n1 | 101% (active) |
| CC(C)(C)c1ccc(CNCC(C)(C)c2nc(-c3ccc(Cl)c(O)c3)c(-c3ccnc(N)n3)[nH]2)cc1 | 100% (active) |
| COc1ccc(Nc2nccc(-c3ccc(NC(=O)c4cc5cc(F)ccc5[nH]4)cc3)n2)cc1 | 91% (active) |
| CC(C)N(Cc1ccc(-c2ccc(C(F)(F)F)cc2)cc1)C(=O)Cn1c(CCc2cccc(F)c2F)cc(=O)c2ccc(CCCN3CCCCC3)cc21 | 100% (active) |
| O=C(Nc1cccc(CN2CCCN(Cc3ccc(O)cc3)CC2)c1)c1cc2ccccc2s1 | 100% (active) |
| O=C(Nc1ccc(OC2CCN(Cc3ccccc3)CC2)c(Cl)c1)c1ccc(F)cc1 | 94% (active) |
| CCN(CC)CCNc1ccnc2[nH]c3ccc(I)cc3c12 | 100% (active) |
| CN(C)c1nc2cc(-n3cnc4cc(-c5ccc(Cl)cc5)sc4c3=O)ccc2n1CCCN1CCCC1 | 97% (active) |
| Cc1[nH]c2ccccc2c(=O)c1Br | 94% (active) |
| O=C(/C=C/c1ccc(Cl)c(Cl)c1)NCCCCCCN1CCN(C(=O)Nc2cccc(Cl)c2)CC1 | 85% (active) |

| SMILES | growth inhibition |
| --- | --- |
| Cc1cccc2[nH]c(-c3ccc(-c4cccc(CN5CCN(c6ccncc6)CC5)c4)cc3)nc12 | 101% (active) |
| CCCCc1cc(N2CCC(NC(C)=O)C2)nc(Nc2ccc(C)cc2)n1 (centres undefined) | 95% (active) |
| CCOC(=O)CNC(=O)N(CCN(Cc1ccccc1)C(=O)NCC(=O)OCC)Cc1ccccc1 | 98% (active) |
| Cc1cccc2[nH]c(-c3cc(-c4cccc(Cl)c4)cnc3N)nc12 | 101% (active) |
| c1ccc(-c2ccc(-c3csc(Nc4ccncc4)n3)cc2)cc1 | 101% (active) |
| CC(C)N(CCOc1ccc2c(c1)N(C(=O)Nc1ccc(Cl)c(Cl)c1)CC2)C(C)C | 101% (active) |
| Cn1c(/C=C/C(=O)NC2CCC(CCN3CCc4ccc(C#N)cc4CC3)CC2)cc2ccccc21 (centres undefined) | 101% (active) |
| Cc1ccc(NC(=O)c2ccc3ncccc3c2)cc1OC1CCN(Cc2ccc(F)cc2)C1 (centres undefined) | 83% (active) |
| CCc1nc(N)nc(N)c1-c1ccc(F)cc1 | 96% (active) |
| Cc1cc(NCCC(=O)NCCOc2ccccc2)nc(NCCOc2ccccc2)n1 | 92% (active) |
| CCNc1cc(C)nc(Nc2ccccc2)n1 | 92% (active) |
| Cc1cc(N(C)CCCN2CCCCC2)nc(Nc2ccc(Cl)cc2)n1 | 101% (active) |
| CC(C)(C)Oc1ccc(CC2NC3(C(=O)N(Cc4ccc(C(C)(C)C)cc4)c4ccccc43)C3C(=O)N(c4ccc(Br)cc4)C(=O)C23)cc1 (centres undefined) | 94% (active) |
| Cc1ccc2[nH]c(C3CCCNC3)c(-c3ccncc3)c2c1 (centres undefined) | 101% (active) |
| Cn1nc(-c2cccc(CNC3CCc4ccccc43)c2)c2cnc(NCCCN3CCCC3)nc21 (centres undefined) | 99% (active) |
| Cc1ccc2c(c1)c(-c1ccccc1)c(-c1ccccc1)n2CC(O)CN1CCN(CC=Cc2ccccc2)CC1 (centres undefined) | 98% (active) |
| O=C(CCN1CCCCC1)Nc1ccc(Nc2nccc(NCC(O)c3ccccc3)n2)cc1 (centres undefined) | 102% (active) |
| CCc1ccc(N2C(=O)C3C(Cc4ccc(OC(C)(C)C)cc4)NC4(C(=O)N(Cc5ccccc5)c5ccc(F)cc54)C3C2=O)cc1 (centres undefined) | 96% (active) |
| CCC[C@@H]([C@@H](CC1CCCCC1)C(=O)N[C@H](C(=O)Nc1nccs1)[C@H](C)O)N(O)C=O | 99% (active) |
